The assay concerns the target Mu-type opioid receptor (Homo sapiens) + Delta-type opioid receptor (Homo sapiens) (UniProt P35372+P41143). Kind of assay: OPRM1-OPRD1 heterodimer formation agonism – cell-based, luminescence, confirmation (AID 504904).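 Also: 0% = vehicle-treated cells and 100% = reference agonist.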 To be noted: cells, MOR-DOR heterodimerization, luminescence complementation; at 9.3 µM; hits give high values.

Drawing on PubChem BioAssay AID504904 (The Scripps Research Institute Molecular Screening Center, 2011), this text covers activation for 21 molecules.

This is one part of the list. The source made the active and inactive calls. Rule as the data show it: active = activation above about 18%; inactive = the rest.

Chain of Mu-type opioid receptor (Homo sapiens) + Delta-type opioid receptor (Homo sapiens) (P35372 whole entry, looked up): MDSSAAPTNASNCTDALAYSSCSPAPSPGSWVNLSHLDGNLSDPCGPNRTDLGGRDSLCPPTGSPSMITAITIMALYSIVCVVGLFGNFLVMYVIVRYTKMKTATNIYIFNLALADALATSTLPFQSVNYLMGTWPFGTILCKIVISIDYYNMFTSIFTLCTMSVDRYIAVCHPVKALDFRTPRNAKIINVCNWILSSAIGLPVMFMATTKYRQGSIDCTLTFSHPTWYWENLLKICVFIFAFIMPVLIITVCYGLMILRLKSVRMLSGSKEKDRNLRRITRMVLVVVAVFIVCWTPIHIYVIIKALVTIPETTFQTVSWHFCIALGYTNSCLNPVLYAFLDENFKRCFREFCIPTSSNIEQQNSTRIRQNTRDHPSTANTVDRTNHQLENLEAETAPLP
Chain of Mu-type opioid receptor (Homo sapiens) + Delta-type opioid receptor (Homo sapiens) (P41143 whole entry, looked up): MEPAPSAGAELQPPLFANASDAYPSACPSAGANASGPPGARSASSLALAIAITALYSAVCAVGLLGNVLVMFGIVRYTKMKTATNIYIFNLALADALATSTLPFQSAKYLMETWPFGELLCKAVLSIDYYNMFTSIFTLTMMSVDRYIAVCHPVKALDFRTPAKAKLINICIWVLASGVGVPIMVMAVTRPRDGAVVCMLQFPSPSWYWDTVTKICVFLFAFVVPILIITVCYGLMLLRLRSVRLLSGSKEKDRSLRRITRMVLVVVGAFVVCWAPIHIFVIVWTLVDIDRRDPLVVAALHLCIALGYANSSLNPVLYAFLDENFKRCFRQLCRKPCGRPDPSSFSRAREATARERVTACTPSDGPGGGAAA

Consider `CCC(C(=O)OCC(=O)Nc1ccc(C(=O)Nc2ccc(OC)cc2)cc1)c1ccccc1` (stereo unspecified), for which the activation is 4.73% (inactive).
Turning to `CN(C)C(CNC(=O)c1cc2ccccc2o1)c1ccccc1` (stereo unspecified), the activation was 1.4% (inactive).
To `CN1CCN(c2ccc([N+](=O)[O-])c(Sc3nc4ccccc4[nH]3)c2)CC1` belongs 1.22% (inactive); to `CN(CC(=O)Nc1ccc(Cl)cc1)C(=O)c1ccc(COc2ccccc2)cc1`, 0.49% (inactive); to `COc1cccc(/C=N/Nc2cc(C)nc(-c3ccccc3O)n2)c1O`, -1.59% (inactive).
To `Cc1ccc(O)c(NC(=S)NC(=O)COc2ccc(Br)cc2)c1` belongs 2.92% (inactive); to `COC(=O)c1ccc(C23CC4(C2)[C@H](CN(Cc2cccnc2)[C@@H]4c2ccccc2)C3c2ccc(Cl)nc2)cc1` (stereo partly specified), 17.2% (inactive).
To `CC(c1cccnc1)N(CCN(C)C)C(=O)Nc1ccc(Cl)c(Cl)c1` (stereo unspecified) belongs -0.05% (inactive); to `CN(C)C(CNC(=O)c1ccc(S(=O)(=O)NCc2ccco2)cc1)c1ccccc1` (stereo unspecified), 16.7% (inactive).
In the case of `COc1ccccc1C(CNC(=O)c1ccc(C)c(S(=O)(=O)N2CCCCC2)c1)N(C)C` (stereo unspecified), the activation is 3.98% (inactive).
In the case of `O=C(NC1=CC(=O)c2ccccc2C1=O)c1ccccc1` it was 7.9% (inactive); in that of `N#C/C(=C(/O)COC(=O)COc1ccc(Cl)cc1)c1nc2ccccc2[nH]1`, 13.4% (inactive); in that of `CCOC(=O)C1(CC2CCCCO2)CCN(Cc2nc(-c3cccs3)oc2C)CC1` (stereo unspecified), 49.1% (active).
Consider `CCNS(=O)(=O)c1ccc(NC(=O)Nc2cccc(OC)c2)cc1`, for which the activation was 3.23% (inactive).
To `CC1CCCN(CCOCCOc2ccccc2-c2ccccc2)C1` (stereo unspecified) belongs 1.28% (inactive); to `CN(C)CCCN(C(=O)c1ccc(S(=O)(=O)N2CCCc3ccccc32)cc1)c1nc2ccc(F)cc2s1`, 8.38% (inactive); to `COc1cc(/C=N/NC(=O)Nc2ccccc2)ccc1OCCOc1ccccc1C`, 17.1% (inactive).
Turning to `C=C(C)COc1ccc(-c2n[nH]c(C)c2-c2ccccc2)c(O)c1`, the activation is 13.3% (inactive).
On to `Clc1ccc(COn2c(-c3ccc(Cl)cc3Cl)nc3ncccc32)cc1`, for which the activation is 2.83% (inactive).
For `Cc1ccc(CN(C(=O)c2sc3ccccc3c2Cl)C2CCS(=O)(=O)C2)cc1` (stereo unspecified), the activation was 24.1% (active).
In the case of `CN(C)C(CNC(=O)Cc1ccc([N+](=O)[O-])cc1)c1ccccc1` (stereo unspecified) it was 164% (active).
